Shown are actives, neighbours in structure and some others; about 10% of the full set was active somewhere.
ALDH1A1 inh – qHTS Assay for Inhibitors of Aldehyde Dehydrogenase 1 (ALDH1A1); Aldehyde dehydrogenase 1A1 (Homo sapiens), P00352; Potency, µM (top dose mostly 75.3 µM), hits mostly inhibitors; Purified ALDH1A1, NADH fluorescence, propionaldehyde substrate; AID 1030, 2008; 220,000 compounds, 7.3% hits
Target sequence (P00352 whole entry, looked up): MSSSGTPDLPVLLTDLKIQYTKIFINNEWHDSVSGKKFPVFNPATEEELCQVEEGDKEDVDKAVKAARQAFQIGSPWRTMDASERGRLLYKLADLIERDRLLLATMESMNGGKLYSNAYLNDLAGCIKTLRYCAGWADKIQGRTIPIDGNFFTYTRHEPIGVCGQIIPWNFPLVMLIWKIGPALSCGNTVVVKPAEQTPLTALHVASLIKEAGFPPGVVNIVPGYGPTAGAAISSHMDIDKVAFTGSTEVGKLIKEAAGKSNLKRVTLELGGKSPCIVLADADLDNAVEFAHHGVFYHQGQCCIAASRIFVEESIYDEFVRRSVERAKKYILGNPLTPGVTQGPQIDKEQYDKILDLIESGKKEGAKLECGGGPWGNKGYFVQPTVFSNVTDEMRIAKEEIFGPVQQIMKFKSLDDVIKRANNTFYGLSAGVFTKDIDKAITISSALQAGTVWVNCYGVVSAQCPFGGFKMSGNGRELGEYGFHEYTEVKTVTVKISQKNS
IMPase inh – qHTS Assay for Identifying the Cell-Membrane Permeable IMPase Inhibitors; Inositol monophosphatase 1 (Rattus norvegicus), P97697; CHO-M1 cells, IP1 accumulation, HTRF TR-FRET ratio; inhibition (IP1 accumulation), % at 46.1 µM; 120,000 tested, under 10 active; AID 901, 2007; active = well fitted curve in the direction sought with a large enough effect in the signal ratio, not every such curve was filed as active; inconclusive = small, poorly fitted or top-dose-only effect, or a change in a side signal; inactive = no such curve, though single readings can be large or run the other way; the % refers to the signal ratio;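 note: cells stimulated with carbachol in lithium chloride buffer; higher means more IMPase inhibition seen as more IP1 and lower FRET ratio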
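Elevated IP1 in lysates lowers TR-FRET signal (665/620 ratio and 620 channel reported). Cells were CHO-M1, given carbachol (50 uM as added) plus 50mM LiCl, pH 7.4, 30 min, 37C; compounds titrated up to 46 uM; AC50 by Hill equation.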
KinaseGlo FLuc – Counterscreen for Luciferase (Kinase-Glo TM) Inhibition; AID 1379, 2008; 200,000 compounds, 0.28% hits; Potency, µM (top dose mostly 38.3 µM), hits mostly inhibitors; Kinase-Glo luciferase, ATP luminescence, 8 min; active = well fitted inhibition curve with a large enough effect; inconclusive = small, poorly fitted or top-dose-only effect; note: nearly all actives have a fitted effect of over 60% in size
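Recombinant Kinase-Glo luciferase, 10 uM ATP (linear range), luciferin; imidazole pH 7.2 / KCl / MgCl2 / Tween / BSA buffer; 8 min RT; luminescence.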
PNC inhibitor – High Content Assay for Compounds that inhibit the Assembly of the Perinucleolar Compartment; PC3M PTB-GFP, PNC prevalence imaging, 16 h; active compounds read low; activity change (PNC), negative = inhibition, % at 10 µM; 140,000 compounds, 3.1% hits; AID 2417, 2010;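 active = readout at or below -70, meaning at least 70% loss of cells showing the perinucleolar compartment, a nuclear body marking cancer cells; inconclusive = readout between -30 and a set limit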
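PC3M cells stably expressing PTB-GFP, 750–1000 cells/well, treated 16 h at 37 °C with compound (23 nl of library stock), in duplicate. After paraformaldehyde fixation and Hoechst stain, imaged at 20x; PNC prevalence scored by image analysis.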
Lamin A splicing – qHTS Assay for Modulators of Lamin A Splicing; 200,000 compounds, 0.01% hits; Potency, µM (series often up to 46.1 µM), hits mostly inhibitors; HeLa LMNA splicing GFP/RFP minigene ratio, 48 h; active = well fitted inhibition curve with a large enough effect in the signal ratio, with a control signal flat, not every such curve was filed as active; inconclusive = small, poorly fitted or top-dose-only effect, or effect the other way, or a change in a side signal; the % refers to the signal ratio
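S3 HeLa cells stably expressing lamin A-EGFP splicing minigene plus DsRed2, 600 cells/well, 48 h compound exposure at 37C. Laser-scanning cytometry; analysed as GFP (500-530 nm)/RFP (575-640 nm) total intensity ratio; 0.5% DMSO vehicle.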
HPGD inh – qHTS Assay for Inhibitors of HPGD (15-Hydroxyprostaglandin Dehydrogenase); 15-hydroxyprostaglandin dehydrogenase [NAD(+)] (Homo sapiens), P15428; purified HPGD, NADH fluorescence kinetic, PGE2 substrate; Potency, µM, actives largely listed as inhibitors; 150,000 compounds, 4.3% hits; AID 894, 2007
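NADH formation kinetics: reaction with 30 uM PGE2 and 1 mM NAD+ (final), 20 nM enzyme, Tris-HCl pH 8 with Tween 20, after 15 min compound preincubation at room temperature. Fluorescence change, last versus first of five reads.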
Of the large screens only hits and unclear results are named; the others gave an inactive call. Unless noted, calls come from the whole dose curve; as a rule, active = well fitted inhibition curve with a large enough effect (not every such curve was filed as active); inconclusive = small, poorly fitted or top-dose-only effect, or another doubt; inactive = no such curve, though single readings can be large or run the other way.

O=C(O)CN1C(=O)c2ccc(Oc3cccc4c3C(=O)N(CC(=O)O)C4=O)cc2C1=O	PNC inhibitor inconclusive
Cc1ccc(C)c([C@@H]2NC(=O)c3ccccc3N2)c1	ALDH1A1 inh inconclusive, HPGD inh inconclusive (no result: IMPase inh, PNC inhibitor, Lamin A splicing)
CCC1S/C(=N\S(=O)(=O)c2cccs2)N(C2CCCCC2)C1=O (centres undefined)	ALDH1A1 inh 7.94µM
CCOC(=O)C1CCN(C(=O)c2cc3ccc4ccc(C)[nH]c4c3n2)CC1	none (no result: ALDH1A1 inh, IMPase inh, KinaseGlo FLuc, PNC inhibitor, HPGD inh)
CC1CCN(C(=O)CN2C(=O)C(=O)c3ccccc32)CC1	ALDH1A1 inh 0.355µM
COc1ccc(C(=O)NCc2nnc(SCC(=O)N3CCc4ccccc43)n2C2CCCCC2)cc1	none
O=C(O)c1ccc(N2C(=O)c3cccc(Oc4ccc(Cl)cc4)c3C2=O)cc1	HPGD inh 1.41µM (no result: IMPase inh)
CCc1cccc(NC(=O)C2Cc3ccccc3N2C(=O)c2ccccc2)c1 (centres undefined)	none (no result: ALDH1A1 inh, IMPase inh, KinaseGlo FLuc, PNC inhibitor, HPGD inh)
CC(O)Cn1c(=O)c2c(nc(Br)n2Cc2ccccc2)n(C)c1=O (centres undefined)	PNC inhibitor -119
CN(C)S(=O)(=O)c1ccc(Cl)c(NC(=O)COC(=O)CNC(=O)c2ccco2)c1	ALDH1A1 inh inconclusive (no result: IMPase inh, PNC inhibitor, HPGD inh)
COc1ccc(-c2cc(CNC(=O)CCl)on2)cc1	ALDH1A1 inh inconclusive, Lamin A splicing inconclusive
CCOc1ccc(/C=C2\SC(=S)N(C)C2=O)cc1OC	none (no result: IMPase inh, KinaseGlo FLuc, PNC inhibitor, Lamin A splicing, HPGD inh)
CCOc1cccc2cc(C(=O)N3CCN(C/C=C/c4ccccc4)CC3)c(=O)oc12	ALDH1A1 inh 14µM
O=C(CCl)Nc1cc(-c2ccccc2)nn1-c1ccccc1	ALDH1A1 inh 1.3µM, PNC inhibitor inconclusive, Lamin A splicing inconclusive
CCCNC(=S)NCCN1CCCCC1	ALDH1A1 inh 35µM
O=C(c1ccco1)N1CCCN(Cc2nc(-c3ccc4c(c3)OCO4)no2)CC1	ALDH1A1 inh 22µM, Lamin A splicing inconclusive (no result: IMPase inh, PNC inhibitor, HPGD inh)
O=C(N/N=C/c1ccc(OCC(=O)N2CCOCC2)cc1)c1ccccc1Cl	none (no result: IMPase inh, PNC inhibitor, HPGD inh)
CN1/C(=C\C(=S)NC(=O)c2ccc([N+](=O)[O-])cc2)C(C)(C)c2ccccc21	ALDH1A1 inh 35µM
O=C(NCCc1ccncc1)Nc1ccc(Cl)c(Cl)c1	none (no result: IMPase inh, PNC inhibitor, Lamin A splicing, HPGD inh)
COc1ccc(N2C(=O)C3CCCN3C2c2ccc(C)cc2)cc1 (centres undefined)	ALDH1A1 inh 20µM
COc1cccc(=O)c2c(C)n(CC(=O)c3ccccc3)c(C)c12	ALDH1A1 inh inconclusive (no result: IMPase inh, PNC inhibitor, HPGD inh)
CCOc1cc(/C=C2\C(=O)N(Cc3ccco3)C(C)=C2C(=O)OC)ccc1O	ALDH1A1 inh 16µM, Lamin A splicing inconclusive (no result: IMPase inh, PNC inhibitor, HPGD inh)
CCN(CC)S(=O)(=O)c1ccc2oc(C(=O)N3CCOCC3)c(C)c2c1	PNC inhibitor inconclusive, HPGD inh inconclusive
CCOC(=O)C(=O)/C(C#N)=C/Nc1ccc(F)cc1	ALDH1A1 inh 28µM, PNC inhibitor inconclusive
O=C1C=C[C@@H](O)[C@H]2[C@@H]3C(=O)N(c4cccc(Oc5ccccc5)c4)C(=O)[C@@H]3CC[C@H]12	none (no result: IMPase inh, KinaseGlo FLuc, PNC inhibitor, Lamin A splicing, HPGD inh)
CCOC(=O)N1CCN(C2=CC(=O)OC23CCCCC3)CC1	ALDH1A1 inh inconclusive
O=[N+]([O-])c1ccc(C(c2sc3nc(-c4ccco4)nn3c2O)N2CCN(c3cccc(Cl)c3)CC2)cc1 (centres undefined)	none (no result: ALDH1A1 inh, IMPase inh, KinaseGlo FLuc, PNC inhibitor, HPGD inh)
O=C(NCCSc1c[nH]c2ccccc12)c1ccco1	HPGD inh 15.8µM
CCN1CCN(C(=O)c2ccc(CSc3ccc(C)cc3)cc2)CC1	ALDH1A1 inh inconclusive, HPGD inh 14.1µM
O=C(COC(=O)/C=C/c1ccccc1[N+](=O)[O-])NC1CC1	none (no result: IMPase inh, PNC inhibitor, Lamin A splicing, HPGD inh)
